Hits are enriched below; roughly 12% of the tested compounds scored in any of these assays.
Arbovirus anti: antivirals against arbovirus infection. AID 1251. 0.37% of 200,000 active. inhibition, % at 10 µM. arbovirus infection cell-based antiviral screen; in the data active = inhibition above about 30%
CHOP inhibitor: blocks CHOP induction under ER stress; CHO-K1 CHOP-promoter luciferase, tunicamycin-induced, 15-18 h; inhibition, % at 10 µM; 3.8% of 220,000 active;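 active = compounds that reduced the stress-induced luciferase reporter signal by more than about 70% of percent inhibition, limit read from the data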
WT yeast gro inh: growth inhibition of WT yeast, mitochondrial fusion screen; inhibition, % at 10 µM; mitochondrial fusion phenotypic screen, WT strain; 2.1% of 190,000 active; in the data active = inhibition above about 58%; tested in S. cerevisiae
Lmaj promast: Leishmania major promastigote growth inhibition; Leishmania major promastigotes, resazurin fluorescence viability; inhibition, % at 10 µM; 9% of 200,000 active; AID 1063; in the data active = inhibition above about 50%;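 note: promastigotes grown with compound for 44 hours at 28 °C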
CHOP confirm: confirmation of CHOP induction inhibitors; shares compounds with CHOP inhibitor; CHO-CHOP promoter luciferase reporter, tunicamycin-induced, luminescence; inhibition, % at 10 µM; 45% of 2,100 active;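 active = mean of three repeat readings of reporter signal inhibition above a set limit, cut at about 70% in these data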
Of the large screens only hits and unclear results are named; the others gave an inactive call (follow-up assays come after a bar, where shown).

Cn1ccs/c1=N\C(=O)Nc1cccc(Cl)c1	none
O=c1/c(=C\c2cccc(O)c2)sc2nc(-c3ccccc3)c(-c3ccccc3)n12	CHOP inhibitor 99.5 (no result: Arbovirus anti, WT yeast gro inh, Lmaj promast) | CHOP confirm inactive
Cc1cccc(N(C(=O)C(F)(F)F)C(C(=O)NC2CCCCC2)c2cccs2)c1 (centres undefined)	none
CCOC(=O)c1c(NC(=O)Cc2cccs2)sc(C(=O)NC2CCCCC2)c1C	CHOP inhibitor 105.9 | CHOP confirm 74.4
Clc1ccccc1-c1nnc2n1CCCCC2	none (no result: Arbovirus anti, WT yeast gro inh, Lmaj promast)
Cc1nn(CCC#N)c2nc(-c3ccccc3)cc(C(F)(F)F)c12	CHOP inhibitor 105.7 | CHOP confirm 83.4
Brc1cccc(CN2CCCCCCC2)c1	none
CC(=O)C(C(C)=O)c1c(Cl)c(O)c(O)c2c(C(=O)c3ccccc3)coc12	none (no result: CHOP inhibitor) | CHOP confirm 100.3
O=C(N/N=C/c1cccs1)c1cccc(NC(=O)c2ccc(Cl)cc2)c1	CHOP inhibitor 104.4 | CHOP confirm 117.9
Cc1cc(C)cc(OC2CCCCC2NS(=O)(=O)c2ccccc2)c1 (centres undefined)	CHOP inhibitor 99.4 | CHOP confirm 69.9
Cc1ccccc1NC(=S)N(Cc1ccco1)C(C)c1cccs1 (centres undefined)	none
Cc1cccc(C(=O)Oc2ccc(/C=N/O)cc2)c1	none
Cc1ccc(/C=C(\NC(=O)c2ccc(C)cc2)c2nc(=S)[nH][nH]2)cc1	CHOP inhibitor 110.1 | CHOP confirm inactive
O=C(Nc1nc2ccccc2s1)C1CC(=O)N(c2ccc(Br)cc2)C1 (centres undefined)	CHOP inhibitor 96.2 | CHOP confirm inactive
COc1cc(/C=N/NC(=O)Cn2ccc(C(F)(F)F)n2)cc(OC)c1OC	none
CCC1CCCCN1c1nc(-c2ccncc2)nc2ccccc12 (centres undefined)	CHOP inhibitor 99.4, Lmaj promast 94.7 | CHOP confirm inactive
CC(C)(C)NC(=O)C(c1cccs1)N(C(=O)c1csnn1)c1ccccc1F (centres undefined)	none
Nn1c(SCC(=O)N2CCOCC2)nnc1-c1ccccc1Cl	none
CC(C)C[C@H](NC(=O)c1nc[nH]c1C(=O)NCC(=O)OC(C)(C)C)C(=O)OCc1ccccc1	CHOP inhibitor 101.0 (no result: Arbovirus anti, WT yeast gro inh, Lmaj promast) | CHOP confirm 114.0
O=C(CSc1ccc2ccccc2n1)c1ccccc1	none (no result: Arbovirus anti, WT yeast gro inh, Lmaj promast)
CCOC(=O)c1ccc(NC(=O)CCSCCc2ccccn2)cc1	none
Nc1cc(-c2ccc(Cl)cc2)nn1S(=O)(=O)c1ccc(Cl)cc1	CHOP inhibitor 108.4 | CHOP confirm inactive
O=C(N/N=C/c1cccs1)c1cccc(S(=O)(=O)Nc2ccc(Cl)cc2)c1	none
COc1ccc(OC)c(-c2cc(C(=O)Nc3cc(C)on3)no2)c1	none
CCC(=O)NC(=S)Nc1ccc(Cl)cn1	none
CN(/C=C/c1c([N+](=O)[O-])c(=O)n(C)c(=O)n1C)c1ccccc1	none
CCOc1ccc(C(=O)C(CCC(CN(C)C)C(=O)c2ccc(OCC)cc2)CN(C)C)cc1 (centres undefined)	CHOP inhibitor 105.8, WT yeast gro inh 63.6, Lmaj promast 100.5 | CHOP confirm 75.9
C=CCn1c(SCC(=O)Nc2ccc(-c3nc4ccc(C)cc4s3)cc2)nnc1-c1ccccc1	CHOP inhibitor 99.5 | CHOP confirm 70.1
Cc1ccc(C(=O)NNC(=O)CSc2nnc3c(n2)[nH]c2ccc(C)cc23)cc1	CHOP inhibitor 104.2 | CHOP confirm inactive
CCCCc1ccc(NC(=S)NCc2cccc(OC)c2)cc1	CHOP inhibitor 101.5, WT yeast gro inh 65.9 | CHOP confirm inactive
CCCc1cc(C(=O)Cc2ccc(F)cc2)c(O)cc1O	CHOP inhibitor 100.3, WT yeast gro inh 81.6 | CHOP confirm 122.5
Cc1ccc(NC(=O)CN2CCCCCC2)cc1Br	none
Cc1nc2oc(C(=O)c3ccc(Br)cc3)c(N)c2c2c1COC(C)(C)C2	CHOP inhibitor 100.8 | CHOP confirm inactive
COc1nc(N2CCCC2)nc(-n2nnc(C(C)=O)c2C)n1	none
CN1CCN(Cc2c(O)ccc3occ(C(=O)c4ccccc4)c23)CC1	none
NCCCNC(=O)c1cc2ccccc2[nH]1	CHOP inhibitor 107 | CHOP confirm inactive
Cn1c(CC(=O)c2ccc(Br)cc2)[n+](C)c2ccccc21	none
O=C1c2cccc3c([N+](=O)[O-])ccc(c23)C(=O)N1c1ccccn1	CHOP inhibitor 100.7, Lmaj promast 100.5 | CHOP confirm 83.9
Cc1csc(NC(=O)CSc2nnc(NC(=O)COc3ccccc3)s2)n1	CHOP inhibitor 101, Lmaj promast 51 | CHOP confirm inactive
CCCc1ccc(OCC(=O)NNC(=O)c2cccnc2)cc1	none
OC(c1ccc(OCc2ccccc2)cc1)c1nnc(-c2ccccc2)o1 (centres undefined)	CHOP inhibitor 97 | CHOP confirm inactive
CCN1CCN(Cc2ccc(NC(=O)c3ccc(C)c(NC(=O)c4c[nH]c5cc(C(F)(F)F)ccc5c4=O)c3)cc2C(F)(F)F)CC1	CHOP inhibitor 104 (no result: Arbovirus anti, WT yeast gro inh, Lmaj promast) | CHOP confirm 114
O=C(NC(=S)NCC1CCCO1)c1ccccc1[N+](=O)[O-] (centres undefined)	none
CN(C)S(=O)(=O)c1ccc(Cl)c(NC(=O)CN2C(=O)NC(C)(C3CC3)C2=O)c1 (centres undefined)	none (no result: Arbovirus anti, WT yeast gro inh, Lmaj promast)
Cc1ccc(NC(=S)N(CCN(C)C)C(C)c2cccnc2)cc1 (centres undefined)	none
Cc1ccc(-c2ccc(/C=C3/NC(=O)NC3=O)o2)cc1[N+](=O)[O-]	CHOP inhibitor 98.0 | CHOP confirm inactive
Cc1ccc(C)c(S(=O)(=O)Nc2ccc(O)c(Sc3ncn[nH]3)c2)c1	none (no result: Arbovirus anti, WT yeast gro inh, Lmaj promast)
CSc1nc2c(cnn2-c2ccc(C)c(C)c2)c(=O)[nH]1	CHOP inhibitor 100.0 | CHOP confirm 110.6
CC(=O)c1cc(-c2ccc(F)cc2)n(CCC(=O)Nc2cccnc2)c1C	none
COc1nc(Cl)cn(-c2ccc(C)cc2)c1=O	none
O=C(c1ccccn1)N(Cc1cccs1)C1(C(=O)NC2CCCCC2)CCCCC1	none
O=C(CC(NC(=O)c1ccccc1)c1ccccc1)Nc1cccc2ccccc12 (centres undefined)	CHOP inhibitor 103.7 | CHOP confirm inactive
CCc1nc(SCC(=O)Nc2nccs2)c2oc3ccccc3c2n1	CHOP inhibitor 102 | CHOP confirm inactive
COc1ccc(NC(=O)c2cc3cccc(OC)c3oc2=Nc2ccc(C(=O)O)cc2)cc1OC	Arbovirus anti 31.5, CHOP inhibitor 102.9 | CHOP confirm 110.2
CN(C)S(=O)(=O)Nc1cc(Cl)cc(Cl)c1	none
O=C(Nc1ncc(Cc2ccccc2)s1)C1COc2ccccc2O1 (centres undefined)	none
CCOc1ccc(OCCOCCn2ccnc2)cc1	none (no result: WT yeast gro inh)
COc1cccc(-n2nnc3c(=O)n(CC(=O)Nc4ccc(C)cc4)cnc32)c1	none
